Assay outcomes as filed in PubChem BioAssay.
WRN inhibitor: qHTS for Inhibitors of WRN Helicase. AID 651768, 2012. 360,000 tested, 0.46% active. Bifunctional 3'-5' exonuclease/ATP-dependent helicase WRN (Homo sapiens), Q14191. Potency, µM (series often up to 114 µM), for inactives: top-dose activity change, negative = inhibition, usual class: inhibitors. WRN helicase unwinding, fluorescent forked duplex, kinetic; also: potency is read from the fitted curve at half-maximal effect; % is scaled to controls: 0 for no effect and ±100 for the full control effect; nearly all actives have a fitted effect of over 55% in size
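Screening of the MLSMR collection measured strand separation of a quenched forked DNA duplex (100 nM) by 20 nM WRN with 2 mM ATP, all final. Compounds were preincubated with enzyme 15 min at room temperature.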
PI5P4K alpha inh: qHTS for Inhibitors of phosphatidylinositol 5-phosphate 4-kinase (PI5P4K); Phosphatidylinositol 5-phosphate 4-kinase type-2 alpha (Homo sapiens), P48426; PI5P4Kalpha enzyme, ADP-Glo luminescence, 60 min; hits give low values; max response, %; 330,000 tested, 1.2% active; AID 652105, 2013; active = max response of -50% or lower; inconclusive = between -30% and -50%; inactive = -30% or higher; also: value at the top dose of about 77 µM; % is scaled to controls: 0 for no effect and ±100 for the full control effect
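Reactions run in 0.038 M HEPES pH 7.4, 0.28 mM EGTA, 0.1% CHAPS and 5% DMSO, with PI5P4Kalpha, substrate, compound and 5 microM ATP final, one hour at room temperature. Readout is ADP-Glo luminescence.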
Pol eta inh: qHTS for Inhibitors of Polymerase Eta; DNA polymerase eta (Homo sapiens), Q9Y253; recombinant Pol eta, fluorescent DNA replication assay; Potency, µM (top dose mostly 114 µM), for the others: top-dose activity change, negative = inhibition, most hits filed as inhibitors; 390,000 tested, 1.2% active; AID 588591, 2011; also: potency is read from the fitted curve at half-maximal effect; % is scaled to controls: 0 for no effect and ±100 for the full control effect
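Pol eta (10 nM) was preincubated with compounds for 15 min at room temperature, after which fluorescent replication substrate (50 nM final) was added to start the reaction. Fluorescence was read kinetically at 0 and 10 min.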
Pol kappa inh: qHTS for Inhibitors of Polymerase Kappa; Potency, µM (titrated, usually from 107 µM), for inactives: at the highest dose activity, negative = inhibition, actives largely listed as inhibitors; 400,000 tested, 0.53% active; DNA polymerase kappa (Homo sapiens), Q9UBT6; AID 588579, 2011; purified Pol kappa, fluorescent DNA synthesis assay, 10 min; also: potency is read from the fitted curve at half-maximal effect; % is scaled to controls: 0 for no effect and ±100 for the full control effect
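First, compounds were pin-transferred onto 10 nM Pol kappa. After 15 min at room temperature, substrate was added to 50 nM final. Fluorescence was then measured kinetically at 0 and 10 min.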
Pol iota inh: qHTS for Inhibitors of Polymerase Iota | DNA polymerase iota (Homo sapiens), Q9UNA4 | Pol iota fluorescent replication assay, 10 min | Potency, µM (top dose mostly 115 µM), without a hit: top-dose activity, negative = inhibition, actives largely listed as inhibitors | 390,000 tested, 1% active | AID 588590, 2011; also: potency is read from the fitted curve at half-maximal effect
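Fluorescent replication assay read twice, at 0 min and 10 min after adding 50 nM (final) substrate. Enzyme (10 nM) and compounds were first incubated 15 min at room temperature; enzyme-free buffer wells were negative controls.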
Pol beta inh: qHTS Assay for Inhibitors of DNA Polymerase Beta; Potency, µM (doses to about 114 µM), inactives show at the top dose activity change, negative = inhibition, usual class: inhibitors; Pol beta primer extension/strand displacement, fluorescence kinetic; P06746; 340,000 tested, 1.3% active; also: potency is read from the fitted curve at half-maximal effect; % is scaled to controls: 0 for no effect and ±100 for the full control effect
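Homogeneous kinetic assay of primer extension and strand displacement by 10 nM Pol beta, preincubated 15 min at room temperature with compound before 50 nM substrate (final) was added. Read at 0 and 10 min; four-parameter Hill fit.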
The depositor's hits bear a star; ? = inconclusive; · = no result shown; [ ] = dose if it differs, or a comment. Hits are enriched below; roughly 2.8% of the tested compounds scored in any of these assays. Unless noted, calls follow the shape of the dose curve; as a rule, active = well fitted curve in the direction sought with a large enough effect; inconclusive = small, poorly fitted or top-dose-only effect, or another doubt; inactive = no such curve, though single readings can be large; an effect the other way counts as inactive or inconclusive.

SMILES	WRN inhibitor	PI5P4K alpha inh	Pol eta inh	Pol kappa inh	Pol iota inh	Pol beta inh
COCCn1c(SCc2nc3sc(C(=O)OC)c(C)c3c(=O)[nH]2)nc2ccccc21	-5%	-21	?	-1%	4%	-5%
N#CC1=C(N)Oc2n[nH]c(-c3cccnc3)c2C1c1cc(F)ccc1F (stereo unspecified)	-12%	-54*	-12%	0%	38%	7%
CC(NC(=O)COC(=O)c1ccc([N+](=O)[O-])s1)c1ccccc1 (stereo unspecified)	-7%	3	?	-25%	?	16µM*
O=c1[nH]c2ccccc2c(O)c1O	-2%	-96*	6%	3%	?	46%
CCCn1c(NCc2ccco2)nc2ccccc21	-5%	·	-8%	-17%	2%[58.9 µM]	-5%
Cc1ccc(C)c(CSc2nc3ccncc3n2CC(=O)Nc2ccc(N(C)C)cc2)c1	·	·	-13%	1%	19%	29%
CC(C)OC(=O)CC(=O)c1sc2nc3c(cc2c1N)CN(C)CC3	?	-25	?	?	11µM*	40µM*
CC(C)C(OC(=O)CN1C(=O)COc2ccccc21)C(=O)NC1CCCCC1 (stereo unspecified)	0%	-8	-21%	-1%	116%	8%
COc1cc(/C=C2/SC(=O)NC2=O)ccc1Oc1ccc([N+](=O)[O-])cc1[N+](=O)[O-]	-6%[11.6 µM]	-18	50µM*	0%	?	71%
O=C(O)c1ccc2c(=O)n3c(nc2c1)/C(=C/c1ccc(Cl)c(Cl)c1)CC3	-16%	-29	6%	-11%	-30%	0%
CCOC(=O)[C@]12CCC=C1N(Cc1ccc(Cl)cc1Cl)C(=O)[C@H](CC(=O)NCCCOC)C2	-11%	5	·	·	·	·
COc1ccc(C(=O)N(c2ccc(OC)cc2)S(=O)(=O)c2cccs2)cc1	-7%	0	-19%	-15%	3%	-13%
Cc1snc(SCC(=O)c2ccc([N+](=O)[O-])cc2)c1C#N	-31%[57.1 µM]	-57*	0%	-9%	66%	-7%
CCOc1ccc(NS(=O)(=O)c2ccc(NC(=O)[C@@H]3CCCC[C@@H]3C(=O)O)cc2)cc1	-6%	-5	-5%	3%	7%	0%
O=C(NCc1ccco1)c1cc2c(s1)CCCCC2	-13%	·	-19%	-19%	?	28µM*
CCOC(=O)c1nn2c(C(F)(F)F)cc(-c3ccc(OC)cc3)nc2c1Br	-2%	1	32µM*	10%	-2%	?
Cc1ccc(S(=O)(=O)N[C@@H](CO)C(=O)N[C@@H](Cc2ccc(O)cc2)C(=O)O)cc1	-2%	7	-19%	-15%	13%	-3%
CCOC(=O)CNC(=O)N1CCc2cc(S(=O)(=O)N3CCC(C)CC3)ccc21	·	·	·	-8%	-15%	21%
COc1ccc(-c2cc(C(=O)O)c(C)o2)cc1OC	4%	?	6%	4%	14%	7%
O=C(Cc1ccccc1)Nc1cccc(N2C(=O)C=CC2=O)c1	45µM*	-52*	-13%	-16%	-13%	14%
O=[N+]([O-])c1cccc(N/N=C/c2cc([N+](=O)[O-])ccc2O)c1	-24%	8	3%	-27%	?	?
Cn1cccc1-c1cc(C(=O)N/N=C/c2ccc(Cl)cc2)[nH]n1	-11%	1	2%	?	10%	?
Cc1ccccc1NC(=O)Cn1c(=O)n(CCC(=O)NCc2ccc3c(c2)OCO3)c(=O)c2sccc21	·	·	-16%	-17%	6%	50µM*
CC(=O)[C@@]1(O)[C@H](C)CC2C3CC=C4CC(OP(=O)(O)O)CC[C@]4(C)C3CC[C@@]21C (stereo partly specified)	5%	-7	-21%	-2%	-4%	50µM*
Cc1nnc(NC(=O)c2nc(S(=O)(=O)Cc3ccccc3C)ncc2Cl)s1	6%	-18	56µM*	-16%	?	?
